Assay [1] concerns Zika virus NS2B-NS3 protease. Kind of assay: Primary screen GU AMC qHTS for Zika virus inhibitors (AID 1347154). Further: nearly all actives have a fitted effect of over 70% in size. Further: potency means the concentration at half of the fitted maximal effect. Put shortly:
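Fluorogenic AMC-substrate cleavage by noncovalent NS2B-NS3 protease complex (25 nM, pH 8.0 Tris buffer with Tween 20) followed for 15 minutes at room temperature (~20% conversion). Percent inhibition from ex340/em450 signal change, fitted by 4-parameter Hill equation.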

For assay [2], the target named is N-terminal Xaa-Pro-Lys N-methyltransferase 1 (Homo sapiens) (UniProt Q9BV86). The experiment in a line: qHTS Assay for Inhibitors of N-terminal methyltransferase 1 (NTMT1): LOPAC validation of the NTMT1 SAHH-coupled ThioGlo3 Assay (AID 1347143).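 Further: SAH from peptide methylation measured as thiol fluorescence via SAHH coupling and ThioGlo3; nearly all actives have a fitted effect of over 70% in size.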 Further: potency means the concentration at half of the fitted maximal effect. In short, it runs like this: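 Inhibition of NTMT1 methylation of peptide SPKRIA is followed by converting SAH with SAHH and labelling the released thiol with ThioGlo3. Plates are read at 340/450nm before and 30 min after reagent addition, both at room temperature.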
Chain of N-terminal Xaa-Pro-Lys N-methyltransferase 1 (Homo sapiens) (Q9BV86 whole entry, looked up): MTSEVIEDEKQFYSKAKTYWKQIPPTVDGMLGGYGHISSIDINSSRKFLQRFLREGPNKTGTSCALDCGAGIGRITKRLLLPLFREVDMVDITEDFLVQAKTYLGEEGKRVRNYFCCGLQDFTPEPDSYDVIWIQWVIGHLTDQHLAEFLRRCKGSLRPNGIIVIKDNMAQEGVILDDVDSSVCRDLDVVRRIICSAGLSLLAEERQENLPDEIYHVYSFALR
A general note: In qHTS, concentration-response curves come from the screen itself.

Assay [3] has as its system Zika virus NS2B-NS3 protease (unlinked). The experiment in a line: Optimization of GU AMC qHTS for Zika virus inhibitors: Unlinked NS2B-NS3 protease assay (AID 1347151). Further: nearly all actives have a fitted effect of over 80% in size. Further: potency means the concentration at half of the fitted maximal effect. Put shortly:
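Noncovalent complex of NS2B hydrophilic domain and NS3 protease domain, 25 nM final, in 10 mM Tris-HCl pH 8.0, 0.01% Tween 20. AMC fluorescence change over 15 min at room temperature was fitted to a 4-parameter Hill equation.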

In assay [4] the target is Lysine-specific demethylase 5B (Homo sapiens) (UniProt Q9UGL1). The experiment in a line: Optimization screen for KDM5B Histone Demethylases FDH coupled qHTS against the LOPAC library (AID 1347166). In short, it runs like this:
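KDM5BDeltaAP (200nM final) preincubated 10 min with compound, then 12.5uM H3K4Me3, 25uM a-ketoglutarate, ascorbate, Fe(II), NAD+ and FDH added; 50mM HEPES pH 7.5, 0.01% Tween-20. NADH fluorescence (340/450 nm) change over 30 min, room temperature.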

In assay [5] the test system is Zika virus NS2B-NS3 protease (unlinked complex). The experiment in a line: Primary screen GU Rhodamine qHTS for Zika virus inhibitors: Unlinked NS2B-NS3 protease assay (AID 1347159). Further: nearly all actives have a fitted effect of over 60% in size. In short, it runs like this:
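Compounds, tested up to 114 microM, were incubated for 15 minutes with 25 nM unlinked NS2B-NS3 protease at pH 8.0. Cleavage of 1.5 microM Rhodamine110 substrate was then followed by fluorescence for 15 minutes.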

Assay [6] relates to Zika virus NS2B-NS3 protease (linked construct). Kind of assay: Primary screen NINDS Rhodamine qHTS for Zika virus inhibitors (AID 1347160). Further: nearly all actives have a fitted effect of over 55% in size. The note with it: outcome: dose series up to 57.1 µM. Put shortly:
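Percent inhibition, normalized to uninhibited and enzyme-free controls, is fitted to a 4-parameter Hill equation. Fluorescence change comes from a 15-min cleavage of 1.5 microM bis-peptide Rhodamine110 substrate by 25 nM linked NS2B-NS3 at room temperature.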

The next assay has as its target Furin (Homo sapiens) (UniProt P09958). Kind of assay: Furin counterscreen qHTS for Zika virus inhibitors (AID 1347149). Further: nearly all actives have a fitted effect of over 70% in size. Further: potency means the concentration at half of the fitted maximal effect. Put shortly:
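Fluorogenic cleavage of BOC-RVRR-AMC (2 microM final, Km ~15 µM) was monitored (ex 340, em 450 nm) at 37C after 15 min RT preincubation of 5 nM furin with compounds in HEPES pH 7.0 buffer with CaCl2 and Triton X-100. Percent inhibition was fitted to a 4-parameter Hill curve.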
In general terms: A counterscreen serves to expose hits that act by an unwanted route or on another target.

In assay [7] the test system is Zika virus NS2B-NS3 protease (unlinked complex). The experiment in a line: Confirmatory screen GU AMC qHTS for Zika virus inhibitors (AID 1347153). Further: nearly all actives have a fitted effect of over 70% in size. Further: potency means the concentration at half of the fitted maximal effect. In short, it runs like this: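 Unlinked enzyme 25 nM, Tris pH 8.0/0.01% Tween 20; cpd 15 min RT, dark; + AMC substrate 10 µM (Km 18.3 µM); 340/450 nm read at t0 and 15 min; % inhibition → 4-param fit.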
Assay [8] in a line: Confirmatory screen NINDS Rhodamine qHTS for Zika virus inhibitors (AID 1347161). Further: potency means the concentration at half of the fitted maximal effect; nearly all actives have a fitted effect of over 60% in size. In short, it runs like this: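 In 10 mM Tris-HCl pH 8.0 containing 0.01% Tween 20, linked NS2B-NS3 protease (25 nM final) is exposed to test compounds for 15 min. Cleavage of 1.5 microM Rhodamine110 substrate is tracked by fluorescence over 15 min.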
Assay [9] in a line: Vero cells viability qHTS for Zika virus inhibitors (AID 1347167). In short, it runs like this: (§1)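 Compounds were tested in concentration series on cells grown in DMEM containing 4% FBS. After 24 to 48 hours, cellular ATP was measured by luminescence with CellTiter Glo.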
Assay [10] in a line: HepG2 cells viability qHTS for Zika virus inhibitors (AID 1347168). Put shortly: as §1
A short description of assay [11]: Tertiary RLuc qRT-PCR qHTS assay for Zika virus inhibitors (AID 1347169). Further: nearly all actives have a fitted effect of over 55% in size. Further: potency means the concentration at half of the fitted maximal effect. Put shortly: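 Vero cells (1,000 per well) plated overnight at 37 degrees C, treated with compound in DMSO, then infected with recombinant ZIKV-RLuc (Cambodian) at MOI 1-2 for 48-72 hrs. Live-cell Renilla luciferase substrate added; luminescence read after 1-1.5 hrs.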
For orientation: Real-time PCR tracks product formation cycle by cycle.

For assay [12], the system named is Zika virus NS2B-NS3 protease (linked construct). Kind of assay: Confirmatory screen NINDS AMC qHTS for Zika virus inhibitors (AID 1347152). In short, it runs like this:
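Purified NS2B-NS3 protease with NS2B hydrophilic domain linked to NS3 protease domain by flexible linker, 1 nM final in 10 mM Tris-HCl pH 8.0, 0.01% Tween 20. Compounds preincubated 15 min, room temperature; Bz-Nle-KRR-AMC 10 microM (Km 18.3 µM); 15-min fluorescence change, 4-parameter Hill fit.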

Assay [13] is described as follows: Confirmatory screen GU Rhodamine qHTS for Zika virus inhibitors qHTS (AID 1347157). The note with it: purified enzyme assay, Rhodamine110 substrate fluorescence, 15 min. Put shortly: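 A qHTS format was used, with compound concentrations ranging up to 114 microM. Each compound was preincubated with 25 nM NS2B-NS3 protease, and the substrate was then added at 1.5 microM. Curves were fitted with a 4-parameter Hill model.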

Assay [14] in a line: ZIKV-mCherry secondary qHTS for Zika virus inhibitors (AID 1347158). Further: potency means the concentration at half of the fitted maximal effect. In short, it runs like this:
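After overnight seeding at 37 °C, Vero cells receive compound and then ZIKV-mCherry (MOI 1). Following 48-72 h infection, cells are fixed, counterstained with Hoechst, and imaged; percent infected cells is derived from an mCherry intensity cut-off of 450 RFU.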

Assay [15] concerns Zika virus NS2B-NS3 protease (linked construct). The experiment in a line: 384 well plate NINDS Rhodamine confirmatory qHTS for Zika virus inhibitors (AID 1347164).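 Further: fluorescence from protease cleavage of Ac-LKRR-rhodamine 110 substrate; potency means the concentration at half of the fitted maximal effect; nearly all actives have a fitted effect of over 65% in size.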 In short, it runs like this: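 Linked protease at a final 5 nM, 30 nM or 60 nM was preincubated ~15 min with compounds, then given 10 microM Ac-LKRR-Rhodamine 110. Fluorescence (ex 485/em 538 nm) after 25 min in the dark at room temperature.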

Assay [16] concerns Zika virus NS2B-NS3 protease (linked). Kind of assay: 384 well plate NINDS AMC confirmatory qHTS for Zika virus inhibitors (AID 1347163).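 Further: fluorescence of AMC released from Ac-VKTGKR-AMC peptide cleaved by the protease; top concentration of the series differs between compounds; nearly all actives have a fitted effect of over 50% in size.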 Put shortly:
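Linked protease 5/30/60 nM final; cpds up to 1 mM final, ~15 min preinc. Substrate Ac-VKTGKR-AMC 30 microM final. RT, dark, 25 min; FI ex 355/em 460; normalized to no-enzyme/no-inhibitor ctrls.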

Structures are written as SMILES. “And” between values parts separate entries of the source, which are not always exact repeats. Equal values may be shown once. Inconclusive results are not listed. Entries that show only a call come without a potency. Values without a mark were called inactive. The source made the active and inactive calls. The call rests on the fitted dose curve; in most records, active means well fitted curve in the direction sought with a large enough effect; inconclusive means small, poorly fitted or top-dose-only effect, or another doubt; inactive means no such curve, though single readings can be large; an effect the other way counts as inactive or inconclusive.

Chain of Lysine-specific demethylase 5B (Homo sapiens) (Q9UGL1 whole entry, looked up): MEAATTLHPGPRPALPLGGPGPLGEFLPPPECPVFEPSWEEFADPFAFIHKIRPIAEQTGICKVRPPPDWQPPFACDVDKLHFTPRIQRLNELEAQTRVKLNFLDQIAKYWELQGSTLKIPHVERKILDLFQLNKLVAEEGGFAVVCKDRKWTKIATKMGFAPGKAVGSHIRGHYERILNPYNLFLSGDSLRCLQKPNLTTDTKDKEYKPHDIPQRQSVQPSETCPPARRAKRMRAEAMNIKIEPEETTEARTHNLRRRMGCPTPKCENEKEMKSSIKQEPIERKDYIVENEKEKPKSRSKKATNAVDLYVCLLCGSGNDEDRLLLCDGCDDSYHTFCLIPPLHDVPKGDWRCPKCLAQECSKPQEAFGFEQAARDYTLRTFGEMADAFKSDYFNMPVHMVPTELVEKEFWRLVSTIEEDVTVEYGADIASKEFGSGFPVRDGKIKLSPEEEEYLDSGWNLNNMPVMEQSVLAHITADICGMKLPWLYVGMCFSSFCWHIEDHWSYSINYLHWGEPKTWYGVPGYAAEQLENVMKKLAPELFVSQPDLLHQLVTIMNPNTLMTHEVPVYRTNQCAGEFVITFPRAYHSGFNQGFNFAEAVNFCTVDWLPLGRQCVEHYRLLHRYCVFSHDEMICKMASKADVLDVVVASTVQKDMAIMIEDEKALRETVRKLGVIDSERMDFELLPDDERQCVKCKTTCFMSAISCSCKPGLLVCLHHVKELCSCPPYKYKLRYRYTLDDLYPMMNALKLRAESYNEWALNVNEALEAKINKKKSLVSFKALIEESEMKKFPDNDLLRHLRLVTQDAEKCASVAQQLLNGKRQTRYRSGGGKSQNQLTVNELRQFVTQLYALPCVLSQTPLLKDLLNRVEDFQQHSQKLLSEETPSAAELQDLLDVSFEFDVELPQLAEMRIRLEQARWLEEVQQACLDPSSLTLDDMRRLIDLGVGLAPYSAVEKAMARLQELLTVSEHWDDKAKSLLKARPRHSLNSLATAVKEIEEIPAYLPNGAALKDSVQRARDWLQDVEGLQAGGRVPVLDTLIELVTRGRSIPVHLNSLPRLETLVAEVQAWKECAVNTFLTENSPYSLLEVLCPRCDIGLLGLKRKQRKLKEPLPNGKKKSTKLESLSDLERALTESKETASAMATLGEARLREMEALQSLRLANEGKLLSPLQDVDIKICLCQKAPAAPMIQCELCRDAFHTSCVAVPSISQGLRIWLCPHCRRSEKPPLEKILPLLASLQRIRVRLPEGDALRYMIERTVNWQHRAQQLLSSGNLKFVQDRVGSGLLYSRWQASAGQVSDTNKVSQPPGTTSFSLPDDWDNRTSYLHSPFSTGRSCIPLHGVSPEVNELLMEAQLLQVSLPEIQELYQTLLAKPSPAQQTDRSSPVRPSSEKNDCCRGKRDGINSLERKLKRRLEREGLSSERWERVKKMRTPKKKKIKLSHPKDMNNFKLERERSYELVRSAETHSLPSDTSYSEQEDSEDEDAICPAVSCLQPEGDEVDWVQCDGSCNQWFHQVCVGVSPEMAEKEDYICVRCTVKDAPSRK
Chain of Furin (Homo sapiens) (P09958 whole entry, looked up): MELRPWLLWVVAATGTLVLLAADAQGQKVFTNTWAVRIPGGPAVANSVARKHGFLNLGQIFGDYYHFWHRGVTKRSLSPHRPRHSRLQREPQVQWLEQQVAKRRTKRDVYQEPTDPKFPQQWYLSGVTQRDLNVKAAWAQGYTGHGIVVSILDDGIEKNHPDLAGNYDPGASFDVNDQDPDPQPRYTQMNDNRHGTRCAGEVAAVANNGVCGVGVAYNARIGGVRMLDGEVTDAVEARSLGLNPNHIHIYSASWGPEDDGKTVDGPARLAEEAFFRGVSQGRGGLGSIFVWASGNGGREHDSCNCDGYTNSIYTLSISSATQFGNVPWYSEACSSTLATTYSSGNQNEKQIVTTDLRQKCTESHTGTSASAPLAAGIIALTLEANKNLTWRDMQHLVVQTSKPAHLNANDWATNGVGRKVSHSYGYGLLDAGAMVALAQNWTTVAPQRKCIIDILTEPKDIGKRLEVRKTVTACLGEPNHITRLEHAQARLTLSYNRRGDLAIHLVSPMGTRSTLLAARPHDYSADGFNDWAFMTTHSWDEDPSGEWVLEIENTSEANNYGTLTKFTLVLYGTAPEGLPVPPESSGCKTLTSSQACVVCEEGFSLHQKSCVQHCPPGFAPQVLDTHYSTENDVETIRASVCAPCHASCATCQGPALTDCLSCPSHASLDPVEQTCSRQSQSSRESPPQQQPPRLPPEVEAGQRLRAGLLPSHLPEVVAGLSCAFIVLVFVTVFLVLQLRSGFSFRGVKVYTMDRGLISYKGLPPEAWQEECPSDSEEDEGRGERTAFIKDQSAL

Turning to `CC1=C(C(=O)O)N2C(=O)[C@@H](NC(=O)[C@H](N)c3ccc(O)cc3)[C@H]2SC1`, in assay [1], the Potency result is “inactive”.
Take `C[N+]1(CCCCC[N+]2(C)CCCC2)CCCC1`: the Potency entry in assay [2] and in assay [3] was “inactive” in each case. Moreover, the compound was called inactive in assay [4].
In the case of `CN1C2CCC1CC(OC(=O)c1c[nH]c3ccccc13)C2` (configuration not stated), the Potency entry in assay [2] and in assay [3] was “inactive” in each case. In assay [4], the compound was called inactive.
For the compound `CN=C(NC#N)NCCSCc1csc(N=C(N)N)n1`, in assay [1], the Potency result is “inactive”.
As for `CCCC1O[C@@H]2C[C@H]3[C@@H]4CCC5=CC(=O)C=C[C@]5(C)[C@H]4[C@@H](O)C[C@]3(C)[C@]2(C(=O)CO)O1` (some centres not stated), the Potency result in assay [2] and in [3] was “inactive” throughout. Moreover, the compound was called inactive in assay [4].
Take `CNCCC(Oc1ccccc1C)c1ccccc1` (configuration not stated): the Potency result in assay [2] and in assay [3] was “inactive” each time. In addition, in assay [4], the compound was classed as inactive.
`COC(=O)[C@H]1[C@H]2C[C@H]3c4[nH]c5ccccc5c4CCN3C[C@H]2CC[C@@H]1O`: the Potency entry in assay [3] is “inactive”. Moreover, the compound was classed as inactive in assay [4].
On to `CC(CCc1ccccc1)NCC(O)c1ccc(O)c(C(N)=O)c1` (configuration not stated), for which the Potency in assay [2] is 56.2 µM (active); in [3], 26.7 µM (active). In addition, the compound was called inactive in assay [5] and in assay [6].
With `CCCCCCCCCCCCCCCCOP(=O)([O-])OCC[N+](C)(C)C`, the Potency entry in assay [1] was “inactive”.
Still for that read-out and setting: then `COc1cc(/C=C/C(=O)O[C@H]2CC[C@]34C[C@]35CC[C@]3(C)[C@@H]([C@H](C)CCC=C(C)C)CC[C@@]3(C)[C@@H]5CC[C@H]4C2(C)C)ccc1O`, with “inactive”.
For the compound `Nc1nc2ncc(CNc3ccc(C(=O)N[C@@H](CCC(=O)O)C(=O)O)cc3)nc2c(=O)[nH]1`, the Potency with Furin (Homo sapiens) was 21.5 µM (active); in assay [1], 18.1 µM (active); in assay [8], 55.3 µM (active). Further, the Potency entry in assay [7], in assay [9], in assay [10] and in assay [11] was “inactive” each time.
Turning to `CCCn1c(=O)[nH]c(=O)c2[nH]cnc21`, the Potency entry in [2] and in [3] was “inactive” each time. Further, the result in assay [4] was inactive.
As to `CC[N+](CC)(CCNC(=O)C(=O)NCC[N+](CC)(CC)Cc1ccccc1Cl)Cc1ccccc1Cl`, in assay [1], the Potency entry is “inactive”.
In the case of `O=C(Nc1ccc(Oc2ccc(Cl)cc2)c(Cl)c1)c1cc(I)cc(I)c1O`, the Potency result (in the assay with Furin (Homo sapiens); in assay [10]) was “inactive” throughout. For the same compound, the Potency is 13.6 µM (active) in assay [12]; 21.5 µM (active) in assay [7]; 14.1 µM (active) in assay [1]; 6.31 µM (active) in [13]; 11.2 µM (active) in assay [14]; 20 µM (active) and 3.93 µM (active) in [8]. The results for the Potency in [15] and in [11] were 20 µM (active) and 26.2 µM (active), respectively.
In the case of `CCN(CC)C(=O)N1CCN(C)CC1`, the Potency entry in assay [1] is “inactive”.
In the case of `COc1cc2c(cc1O)CC[C@@H]1[C@@H]2CC[C@]2(C)[C@@H](O)CC[C@@H]12`, the Potency entry in assay [3] is “inactive”. Moreover, in [4], the outcome was inactive.
As to `CC(C)NC[C@@H](O)COc1cccc2ccccc12`, the Potency entry in assay [1] was “inactive”.
For the compound `Oc1c(Cl)cc(Cl)cc1Sc1cc(Cl)cc(Cl)c1O`, the Potency entry (in the assay with Furin (Homo sapiens); in assay [11]) was “inactive” in each case. Further, the values for the Potency in assay [13], in assay [8] and in [15] were 22.4 µM (active), 7.08 µM (active) and 200 µM (active), respectively. The outcome in [16] was inactive.
With `CC1(C)CCC(NC(=O)[C@@H](N)CCC(=O)O)CC1`, the Potency entry in assay [2] and in [3] was “inactive” throughout. In [4], the call was inactive.
Consider `CN=C(NC#N)Nc1ccc(C2=NNC(=O)CC2C)cc1` (configuration not stated), for which the Potency entry in assay [1] is “inactive”.

Source of the values: PubChem BioAssay (NCATS).
